The record followed here is PubChem BioAssay.

Calls of active or inactive are those of the source.

Assay [1] can be described thus: small molecules captured by biotinylated probe aFSTL3 – biochemical, small-molecule microarray, fluorescence 635/667, stem cell growth factor project, primary screen (AID 1064).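 Also: measures binding of the biotinylated anti-FSTL3 antibody to printed compounds.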 The note with it: higher = more signal.
Assay [2] in a line: binders from COS7 lysate, DM2A8 probe, primary screen, torsin A project, cell lysate, small-molecule microarray, fluorescence 635/667 (AID 1065). The conditions noted are these: higher = more signal, COS7 lysate expressing mutant human TOR1A.
Assay [3] is described as follows: small molecules captured by biotinylated probe aFGF2 – biochemical, small-molecule microarray, fluorescence 635/667, stem cell growth factor project, primary screen (AID 1067).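 Also: measures binding of biotinylated aFGF2 protein to printed compounds on slides; z-score merges feature fluorescence and signal-to-noise across triplicate slides.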 The note with it: higher = more signal.
Assay [4] can be described thus: small molecules captured by biotinylated probe aFGF10 – biochemical, small-molecule microarray, fluorescence 635/667, stem cell growth factor project, primary screen (AID 1071).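 Also: score merges 667 nm spot intensity and signal to noise from triplicate slides.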 The note with it: higher = more signal.
Assay [5] has as its target Neurogenic locus notch homolog protein 2 (Homo sapiens) (UniProt Q04721). The assay is described as follows: small molecules binding Notch2 protein – biochemical, small-molecule microarray, 635 nm fluorescence, stem cell growth factors, primary screen (AID 1073). The note with it: higher = more signal.
Assay [6] deals with Pro-neuregulin-1, membrane-bound isoform (Homo sapiens) (UniProt Q02297). The assay is described as follows: small molecules binding neuregulin-1 protein – biochemical, small-molecule microarray, fluorescence 635/667, psychiatric disease protein project, primary screen (AID 1075).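 Also: score combines 667 nm spot fluorescence with signal to noise.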 The note with it: NRG1 binding, 635 nm fluorescence, higher = more signal.
Assay [7] has as its system Neuregulin-1 EGF-like domain. In words: small molecules binding NRG1 EGF domain – biochemical, small-molecule microarray, 635 nm fluorescence, primary screen (AID 1081).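 Also: binding of the protein to compounds printed on small-molecule microarray slides.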 The note with it: higher = more signal.
A short description of assay [8]: FRG1 expression reporter modulators in myotubes – cell-based, C2C12 myotubes, firefly/Renilla luciferase, luminescence, FRG1 inhibition for FSHD, primary screen (AID 1084). The conditions noted are these: FRG1 promoter luciferase, higher = more signal, called active from +8 up or from −8 down.
Assay [9] is described as follows: small molecules captured by biotinylated probe aFST – biochemical, small-molecule microarray, fluorescence 635/667, stem cell growth factor project, primary screen (AID 1086).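 Also: score merges 667 nm fluorescence with signal-to-noise of each printed compound spot.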 The note with it: higher = more signal.
Assay [10] can be described thus: binders of probe aHhip on microarray, primary screen, stem cell growth factor project, biochemical, small-molecule microarray, fluorescence 635/667 (AID 1087).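 Also: score merges spot fluorescence at 667nm with spot signal to noise ratio.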 The conditions noted are these: higher = more signal.
For assay [11], the system named is PRMT1 (protein arginine N-methyltransferase 1). In words: small molecules binding arginine methyltransferase PRMT1 – biochemical, small-molecule microarray, 635 nm fluorescence, primary screen (AID 1088).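 Also: binding of Prmt1 protein to compounds spotted on small-molecule microarray slides.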 The note with it: higher = more signal.
The nature of assay [12]: growth effects on S. cerevisiae YJM789 – YJM789 clinical isolate, OD600, 24 h, basal, primary screen (AID 1089).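 Also: growth of clinical yeast isolate S. cerevisiae YJM 789 seeded 1000 cells per well; test concentration not given here.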 The conditions noted are these: higher = more signal, called active from +8 up or from −8 down.
The nature of assay [13]: S. pombe growth modifiers, basal conditions – strain 972, OD600, 24 h, no modulator, primary screen (AID 1090).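 Also: basal condition with compound alone and no growth modifier present; test concentration not given here.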 The conditions noted are these: S. pombe 972 growth, higher = more signal, called active from +8 up or from −8 down.
Assay [14] in a line: budding yeast growth modifiers under rapamycin – strain BY4716, OD600, 96 h, primary screen (AID 1091). Also: test concentration not given here. The conditions noted are these: S. cerevisiae BY4716 + rapamycin, higher = more signal, called active from +8 up or from −8 down.
Assay [15] addresses Torsin-1A-interacting protein 2 (Homo sapiens) (UniProt Q8NFQ8). The assay is described as follows: small molecules binding lysate-expressed LULL1 – cell lysate, human LULL1 lysate, 635/667 nm fluorescence, primary screen (AID 1092).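 Also: probe is lysate of COS7 cells overexpressing human LULL1; score merges per-feature 667 nm fluorescence with signal-to-noise.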 The conditions noted are these: small-molecule microarray, hLULL1 lysate binding, 635 nm fluorescence; higher = more signal.
A short description of assay [16]: optical density change of DRC41 E. coli – strain DRC41, OD650, 24 h, E. coli filamentation project, primary screen (AID 1093).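 Also: MC1000 strain lacking acrAB efflux and sulA so SOS filamentation is blocked; test concentration not given here.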 The note with it: E. coli DRC41 growth, higher = more signal, called active from +8 up or from −8 down.
Assay [17] can be described thus: probe aLefty2 binding to arrayed compounds – biochemical, biotinylated probe, 635/667 nm fluorescence, primary screen (AID 1094).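 Also: score merges spot fluorescence near 667 nm with spot signal-to-noise ratio.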 The conditions noted are these: small-molecule microarray, higher = more signal.
For assay [18], the system named is Noggin (protein binding on small-molecule microarray). In words: small molecules binding Noggin protein – biochemical, 635/667 nm fluorescence, primary screen (AID 1095).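 Also: score merges 667 nm feature fluorescence with signal to noise over triplicate slides.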 The conditions noted are these: 635 nm fluorescence, higher = more signal.
Assay [19] concerns the target Neurogenic locus notch homolog protein 3 (Homo sapiens) (UniProt Q9UM47). In words: small molecules binding NOTCH3 protein – biochemical, 635/667 nm fluorescence, primary screen (AID 1096). The note with it: small-molecule microarray, 635 nm fluorescence, higher = more signal.
A short description of assay [20]: probe aEGFR binding to arrayed compounds – biochemical, biotinylated probe, 635/667 nm fluorescence, primary screen (AID 1097).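 Also: probe is a biotinylated anti-EGFR antibody binding compounds printed on slides; score combines fluorescence near 667 nm and signal to noise of each spot.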 The conditions noted are these: small-molecule microarray, higher = more signal.

Sequence of Pro-neuregulin-1, membrane-bound isoform (Homo sapiens) (Q02297 whole entry, looked up, the tested form may be a part, canonical isoform): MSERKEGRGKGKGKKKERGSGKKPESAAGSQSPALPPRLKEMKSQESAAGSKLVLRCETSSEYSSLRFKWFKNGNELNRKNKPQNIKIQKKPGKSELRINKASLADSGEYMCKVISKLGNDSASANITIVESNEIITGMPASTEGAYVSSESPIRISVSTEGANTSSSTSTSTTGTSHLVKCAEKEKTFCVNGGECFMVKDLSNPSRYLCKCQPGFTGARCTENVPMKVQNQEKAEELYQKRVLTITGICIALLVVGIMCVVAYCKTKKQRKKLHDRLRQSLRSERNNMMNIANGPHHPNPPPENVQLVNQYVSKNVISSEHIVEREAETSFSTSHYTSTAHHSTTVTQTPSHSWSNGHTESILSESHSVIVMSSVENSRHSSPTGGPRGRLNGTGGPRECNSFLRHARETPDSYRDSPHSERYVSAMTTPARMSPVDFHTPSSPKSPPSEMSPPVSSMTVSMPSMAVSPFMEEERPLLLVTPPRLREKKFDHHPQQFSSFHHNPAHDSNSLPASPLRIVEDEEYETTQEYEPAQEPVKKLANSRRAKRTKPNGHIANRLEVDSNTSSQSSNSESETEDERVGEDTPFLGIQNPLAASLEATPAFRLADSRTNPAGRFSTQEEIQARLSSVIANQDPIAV
Sequence of Torsin-1A-interacting protein 2 (Homo sapiens) (Q8NFQ8 whole entry, looked up): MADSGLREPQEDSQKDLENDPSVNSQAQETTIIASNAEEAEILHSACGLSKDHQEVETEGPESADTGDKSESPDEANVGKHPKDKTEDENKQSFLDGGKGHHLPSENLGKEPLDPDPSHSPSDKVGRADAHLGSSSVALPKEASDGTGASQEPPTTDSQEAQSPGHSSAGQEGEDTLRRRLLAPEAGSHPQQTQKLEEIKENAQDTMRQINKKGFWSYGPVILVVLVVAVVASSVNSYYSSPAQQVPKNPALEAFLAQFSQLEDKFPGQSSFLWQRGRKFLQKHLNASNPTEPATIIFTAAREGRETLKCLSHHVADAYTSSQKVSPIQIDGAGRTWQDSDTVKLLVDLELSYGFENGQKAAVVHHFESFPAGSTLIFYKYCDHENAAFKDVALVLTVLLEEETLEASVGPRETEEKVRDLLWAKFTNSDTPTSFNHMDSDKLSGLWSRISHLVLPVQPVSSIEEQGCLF
Sequence of Neurogenic locus notch homolog protein 3 (Homo sapiens) (Q9UM47 whole entry, looked up): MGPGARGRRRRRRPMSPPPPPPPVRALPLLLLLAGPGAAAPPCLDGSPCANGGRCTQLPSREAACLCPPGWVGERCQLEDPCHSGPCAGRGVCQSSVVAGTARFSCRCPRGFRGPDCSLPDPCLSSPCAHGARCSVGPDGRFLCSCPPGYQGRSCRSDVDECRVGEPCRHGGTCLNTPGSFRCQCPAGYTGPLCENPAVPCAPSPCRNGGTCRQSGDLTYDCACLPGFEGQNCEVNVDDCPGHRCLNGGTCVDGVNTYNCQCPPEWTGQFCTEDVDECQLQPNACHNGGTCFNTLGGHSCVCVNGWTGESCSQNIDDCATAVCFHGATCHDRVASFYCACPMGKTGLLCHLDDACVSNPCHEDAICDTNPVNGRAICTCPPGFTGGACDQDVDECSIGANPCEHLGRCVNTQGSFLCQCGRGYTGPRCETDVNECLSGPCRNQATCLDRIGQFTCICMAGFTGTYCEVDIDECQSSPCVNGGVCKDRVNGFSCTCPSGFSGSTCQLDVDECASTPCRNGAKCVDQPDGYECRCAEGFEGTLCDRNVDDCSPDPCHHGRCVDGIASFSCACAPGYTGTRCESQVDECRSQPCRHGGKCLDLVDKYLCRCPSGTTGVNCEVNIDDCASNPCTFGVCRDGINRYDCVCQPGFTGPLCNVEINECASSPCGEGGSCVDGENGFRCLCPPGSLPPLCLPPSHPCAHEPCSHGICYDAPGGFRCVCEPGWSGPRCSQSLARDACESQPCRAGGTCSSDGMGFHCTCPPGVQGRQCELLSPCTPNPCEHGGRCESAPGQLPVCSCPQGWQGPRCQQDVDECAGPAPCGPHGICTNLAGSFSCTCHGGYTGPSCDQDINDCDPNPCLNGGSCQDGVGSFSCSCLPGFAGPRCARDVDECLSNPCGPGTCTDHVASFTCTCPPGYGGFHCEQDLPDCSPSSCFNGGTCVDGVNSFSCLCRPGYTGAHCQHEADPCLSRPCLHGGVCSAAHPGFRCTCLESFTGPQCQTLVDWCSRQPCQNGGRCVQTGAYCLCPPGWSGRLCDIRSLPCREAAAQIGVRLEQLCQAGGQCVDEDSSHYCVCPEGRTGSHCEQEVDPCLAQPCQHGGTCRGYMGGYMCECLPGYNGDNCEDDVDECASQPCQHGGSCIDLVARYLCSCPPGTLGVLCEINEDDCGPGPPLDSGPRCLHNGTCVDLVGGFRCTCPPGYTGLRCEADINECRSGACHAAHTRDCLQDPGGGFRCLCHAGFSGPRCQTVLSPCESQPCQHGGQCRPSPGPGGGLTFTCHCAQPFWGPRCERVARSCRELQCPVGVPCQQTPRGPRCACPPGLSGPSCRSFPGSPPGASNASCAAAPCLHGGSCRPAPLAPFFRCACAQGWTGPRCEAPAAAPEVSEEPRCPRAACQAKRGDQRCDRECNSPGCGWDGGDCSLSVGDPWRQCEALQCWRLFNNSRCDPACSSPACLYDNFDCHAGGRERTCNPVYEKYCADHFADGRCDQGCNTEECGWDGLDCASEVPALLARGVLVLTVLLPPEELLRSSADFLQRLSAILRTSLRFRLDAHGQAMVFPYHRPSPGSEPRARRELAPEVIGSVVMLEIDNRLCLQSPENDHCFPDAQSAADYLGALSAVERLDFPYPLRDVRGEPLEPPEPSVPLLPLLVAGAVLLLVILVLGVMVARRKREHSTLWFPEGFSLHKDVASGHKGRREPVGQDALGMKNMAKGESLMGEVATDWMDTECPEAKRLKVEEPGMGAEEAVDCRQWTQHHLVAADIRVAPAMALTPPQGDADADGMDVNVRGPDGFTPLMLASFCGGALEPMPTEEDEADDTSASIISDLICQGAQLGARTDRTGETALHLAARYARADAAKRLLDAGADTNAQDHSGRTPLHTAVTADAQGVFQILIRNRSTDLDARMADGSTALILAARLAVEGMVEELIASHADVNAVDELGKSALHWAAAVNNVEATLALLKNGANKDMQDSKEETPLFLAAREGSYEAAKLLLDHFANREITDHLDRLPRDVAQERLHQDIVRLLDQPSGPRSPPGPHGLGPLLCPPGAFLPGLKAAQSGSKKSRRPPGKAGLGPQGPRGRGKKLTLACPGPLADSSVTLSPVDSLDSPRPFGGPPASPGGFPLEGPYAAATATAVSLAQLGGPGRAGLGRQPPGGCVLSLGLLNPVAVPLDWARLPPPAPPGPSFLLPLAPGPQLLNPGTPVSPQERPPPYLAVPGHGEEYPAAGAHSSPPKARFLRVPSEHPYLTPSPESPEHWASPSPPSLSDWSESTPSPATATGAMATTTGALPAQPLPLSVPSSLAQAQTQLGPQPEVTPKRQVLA

On to `CCCC[C@@H]1C[C@H]1[C@@H](NC(=O)Cc1ccccc1)c1ccc(Cl)cc1`, for which the composite z-score stood at 0.409 in assay [1]; 0.469 in assay [2]; 0.428 in assay [3]; 0.671 in [4]; 1.63 in assay [5]; 1.72 in assay [6]. Further, the composite z-score in [7] is 1.19; in assay [9] it was 1.46; in assay [10] it was -0.193; in assay [11] it was 0.576; in assay [15], 3.14; in assay [17] it was 0.105. Moreover, the composite z-score was found to be 1.34 in assay [18], 1.03 in assay [19] and 0.218 in [20]. Moreover, the z-score is -2.4 (inactive) in assay [8]; 0.0911 (inactive) in assay [12]; -1.16 (inactive) in assay [13]; 1.68 (inactive) in [14]; -0.76 (inactive) in assay [16].
In the case of `COc1cccc(OC)c1C(=O)O[C@H]1[C@@H]2OC(=O)[C@H](Cc3cccc(Br)c3)C/C=C/C[C@@H](Cc3cccc(Br)c3)C(=O)O[C@H]2[C@@H](OC)O[C@@H]1CO`, the composite z-score in assay [1] is 0.0113; in assay [2], 0.94; in [3], -0.0262; in assay [4] it was 0.205; in assay [5], 0.194; in assay [6], 1.28. Also, the composite z-score was 0.945 in assay [7]; 0.401 in [9]; 0.101 in assay [10]; 1.4 in assay [11]; 1.08 in [15]; -0.0711 in assay [17]. Besides, the composite z-score is 0.8 in assay [18], 0.541 in assay [19] and -0.0678 in assay [20]. Besides, the z-score in assay [8] is -0.199 (inactive); in assay [12], -0.372 (inactive); in assay [13] it was -0.246 (inactive); in assay [14] it was 0.231 (inactive); in [16], -1.17 (inactive).
With `CCCCCN1CC=CC23O[C@@H]4C=CCOC(=O)[C@@H]4[C@H]2C(=O)N(CCCCCO)[C@@H]3C1=O` (stereo not given in full), the composite z-score in assay [1] is 0.346; in [2], 1.8; in [3], -0.113; in [4], -1.11; in assay [5] it was -1.26; in [6], -0.48. Moreover, the composite z-score in [7] was 1.29; in assay [9], -0.883; in [10], -0.261; in [11], 0.421; in assay [15], 1.59; in assay [17], -0.121. The composite z-score in assay [18] is -0.361; in assay [19] it was 0.103; in assay [20], -0.167. The z-score in assay [8] is 0.391 (inactive); in assay [12], -1.16 (inactive); in [13] it was 0.249 (inactive); in assay [14], -1.02 (inactive); in [16], 2.58 (inactive).
`COC(=O)[C@@]1(Cc2ccccc2CN=[N+]=[N-])COC(c2ccc(OCCCO)cc2)=N1`: the composite z-score in [1] is 1.28; in [2], -1.34; in assay [3], -0.245; in assay [4] it was -0.565; in [5], -1.79; in assay [6] it was 0.305. The composite z-score in [7] was 0.62; in assay [9], -0.575; in assay [10], -0.137; in assay [11] it was 1.26; in assay [15], 3.04; in [17] it was 0.175. The composite z-score was -1.69 in assay [18], -1.25 in assay [19] and -0.442 in [20]. For the same compound, the z-score in [8] is -0.988 (inactive); in [12], -1.38 (inactive); in assay [13], -6.67 (inactive); in [14], -1.9 (inactive); in assay [16] it was 0.441 (inactive).
Regarding `COC(=O)C1=CC(CCCO)=CC(c2ccc(CN3CCCC3)cc2)N(Cc2sc3ccccc3c2Cl)C=C1C(=O)OC` (stereo not given), the composite z-score in [1] worked out at 0.688; in assay [2], 2.31; in assay [3], 0.321; in [4] it was 1.31; in assay [5], 1.73; in assay [6], 2.43. Further, the composite z-score was 1.32 in [7]; 1.21 in assay [9]; 0.167 in [10]; 1.54 in [11]; 3.3 in [15]; 0.91 in assay [17]. The composite z-score is 0.766 in assay [18], 1.04 in assay [19] and 0.681 in assay [20]. Besides, the z-score in assay [8] is -0.591 (inactive); in [12], -3.34 (inactive); in assay [13], -7.33 (inactive); in assay [14], -1.39 (inactive); in assay [16], -0.542 (inactive).
